Data from ChEMBL document CHEMBL3433997, “St. Jude Leishmania screening dataset” (2016).

The compounds below were run against Glucose transporter (Leishmania mexicana) (UniProt O61059) (assay: ST_JUDE_LEISH: Cytotoxicity at 2uM final concentration against transgenic Leishmania Mexicana promastigotes LmGT2 that are glucose transport deficient and complemented with the L. Mexicana glucose transporter 2. Activity is measured by DNA content using SYBR green in vitro).
Format: functional

Row | Compound | inhibition [%]
1 | CN1CCC(N2CCN(Cc3cccc(-c4cccc(-c5nc6ccccc6[nH]5)c4)c3)CC2)CC1 | -3.95
2 | C=CCN1C(=O)c2[nH]nc(-c3cc(C)c(C)cc3O)c2C1c1cccc(Br)c1 (stereo not given) | 1.27
3 | CN1CCC(C(=O)N(Cc2ccc(-c3ccc(CNCCc4ccccc4)cn3)cc2)Cc2cccc(F)c2)CC1 | 4.08
4 | CC(C)(C)c1ccc(CNC(=O)c2cc(CNC3CCNC3)ccc2O)cc1 (stereo not given) | 0.53
5 | CCNc1cc(C(=O)N[C@@H](Cc2ccccc2)[C@H](O)CNC2C3CC4CC(C3)CC2C4)cc(N2CCCCS2(=O)=O)c1 (stereo not given in full) | -1.02
6 | CC(C)COc1ccc(Cl)cc1Cc1ccc(-c2nc3ccc(F)c(F)c3[nH]2)o1 | 0.57
7 | O=C(/C=C/c1ccc(Cl)c(Cl)c1)NC1CCN(Cc2cccc(O)c2)CC1 | -2.96
8 | O=[N+]([O-])c1cc(/C=N/Nc2nc3ccccc3[nH]2)ccc1O | 4.27
9 | CC(C)OC(=O)c1cccnc1SCC(=O)Nc1ccc(C(F)(F)F)cc1Cl | 3.79
10 | COc1ccc(CNCc2cccc(-c3ccc(-c4nc5cccc(C)c5[nH]4)s3)c2)cc1 | 2.36
11 | COc1ccc(CCON2C(=N)N=C(N)NC2(C)C)cc1OC | 3.2
12 | Cc1cc(C(=O)NCc2ccc(-c3c(C)noc3C)cc2)n(-c2ccccc2)n1 | 3.34
13 | Cc1[nH]c2ccc(C#N)cc2c(=O)c1Br | 1.31
14 | O=C(Nc1ccccc1Oc1ccccc1)NC1CCN(c2ccnc3cc(Cl)ccc23)C1 (stereo not given) | 3.25
15 | COC1CCC(C(=O)Nc2ccc(-c3cccc(-c4nc5cc(C(F)(F)F)ccc5[nH]4)c3)cc2)CC1 (stereo not given) | 0.65
